Measured values published in PubChem BioAssay (NCI).
Compounds without any hit were thinned out: in the full panel of roughly 83,000, 20% have a hit.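 Values shown are percent growth following 48 h exposure of cells in 96-well plates to a single concentration of compound; below 10 was considered active.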 A number with no mark means an inactive call. Calls of active or inactive are those of the source.

Legend:
Assay in all cases: NCI-60 one-dose screen, 48 h (100 = growth as untreated, 0 = no growth, -100 = all killed)
Conditions in all cases: 10 µM unless noted
[1] = test system: NCI-H23 lung
[2] = test system: NCI-H226 lung
[3] = test system: NCI-H322M lung
[4] = test system: HOP-62 NSCLC
[5] = test system: NCI-H460 lung
[6] = test system: HOP-92 NSCLC
[7] = test system: NCI-H522 lung
[8] = test system: A549/ATCC NSCLC
[9] = test system: 786-0 renal
[10] = test system: COLO 205 colon

SMILES	growth [1]	growth [2]	growth [3]	growth [4]	growth [5]	growth [6]	growth [7]	growth [8]	growth [9]	growth [10]
c1ccc(Nc2nc(Nc3ccccc3)nc(Nc3ccccc3)n2)cc1	86.5%	89%	57.3%	90.6%	78%	60.9%	84.5%	79.9%	100%	76.1%
CC(C)NCCCNC1=C(Cl)C(=O)c2ccccc2C1=O	16.3%	93.1%	105%	98.3%	87.2%	110%	91.9%	81.7%	113%	95.4%
COc1ccc(N2CCN(Cc3cc(C(=O)/C=C/c4c[nH]c5ccccc45)ccc3O)CC2)cc1	102%	100%	100%	89%	106%	89.9%	95.2%	102%	105%	107%
COc1ccc(CNCCCN2C(=O)c3ccc4c5c(ccc(c35)C2=O)C(=O)N(CCCNCCCCNCCCN)C4=O)c(OC)c1OC	23.1%	23.8%	30.4%	19.3%	19.6%	51.7%	1.57% (active)	25.3%	22.4%	-86.1% (active)
O=Nc1c(-c2cccc([N+](=O)[O-])c2)nc2ncccn12	83.4%	102%	120%	100%	101%	87.4%	67.1%	97.7%	93.9%	65.1%
CCCN=C1NC(=O)/C(=C/c2nc(-c3ccc(OC)cc3)n3ccccc23)S1	77.9%	84.6%	82.5%	98.8%	37.4%	106%	88.1%	73.3%	58.5%	109%
COc1cc(Nc2nc(N[C@H]3CCCC[C@@H]3N)nc3cc[nH]c(=O)c23)cc(OC)c1	30.2%	-13.5% (active)	9.42% (active)	47.6%	27.6%	-10.1% (active)	-9.29% (active)	19.1%	40.4%	18.8%
CN1C(=O)N(C)C2C1NN=c1s/c(=C\c3cccnc3)c(=O)n12 (stereo not given)	86%	89.3%	89.1%	82.1%	83.8%	78.9%	72.2%	84%	96.5%	87%
O=C(c1ccccc1)c1c(/C=C/c2ccccc2)c2ccccc2[nH]c1=O	94.2%	89.9%	82.8%	87.1%	114%	73%	83.4%	93.5%	92.2%	110%
CC(C)OC(=O)N1CCOCC1	98.1%	101%	106%	98.9%	107%	92.2%	95.9%	103%	104%	101%
CN1C=CN(Cc2ccc(-c3ccccn3)nc2)[CH-]1.CN1C=CN(Cc2ccc(-c3ccccn3)nc2)[CH-]1.[Au+3]	36.3%	66.7%	-3% (active)	61.6%	21.3%	66.6%	34.2%	45.2%	52.8%	28.4%
CCc1ccc(-c2ccc(=O)n(-c3ccc(S(N)(=O)=O)cc3)n2)cc1	59.9%	94.1%	115%	56.9%	12.6%	65.7%	-33.6% (active)	18%	50%	26%
COc1cccc(-c2nc3sccn3c2-c2ccnc(NCCCNS(=O)(=O)c3ccc(F)cc3)c2)c1	30.6%	27.5%	69.9%	64.1%	34.8%	58.8%	29.3%	23.2%	56.8%	33.1%
CN(CCCCN(C[C@H]1Cc2ncccc2CN1)[C@H]1CCCc2cccnc21)C1CCC(F)(F)CC1	107%	78.4%	95.5%	68.2%	99.5%	70.5%	89.6%	84%	82.5%	87.8%
O=[N+]([O-])c1cc(S(=O)(=O)Oc2ccccc2)ccc1Cl	30.7%	75.3%	-13.3% (active)	54%	1.7% (active)	24.1%	14.3%	88.4%	24.1%	5.56% (active)
CCN(CC)c1ccc(CNc2ccnc3ccccc23)cc1	28.8%	58.6%	70.6%	66%	55.2%	-6.79% (active)	56.2%	58.9%	72.5%	25.6%
NC1=NC(SCc2ccccc2CCl)c2ncn(Cc3ccccc3CCl)c2N1 (stereo not given)	70.8%	60.2%	80.8%	74.5%	80.7%	24%	-92% (active)	80.3%	64.2%	43.9%
COc1ccc(Nc2ncccc2C(=O)NCc2cn(Cc3cccc(Oc4ccccc4)c3)nn2)c(OC)c1	37.5%	73.5%	56.1%	41.7%	7.15% (active)	62%	11.6%	39%	34%	4.54% (active)
COc1ccc(CCNC2=CC(=O)CCC2)cc1OC	92.5%	95%	110%	104%	111%	92.8%	102%	105%	107%	103%
COc1ccc(-c2cc(-c3ccccc3)nc(SCCCC(=O)NO)n2)cc1OC	-2.44% (active)	10.4%	17.1%	5.03% (active)	1.88% (active)	-10.6% (active)	-22.8% (active)	-17.1% (active)	0.761% (active)	23.7%
C[n+]1c(/C=C/c2c(O)ccc3ccccc23)ccc2ccccc21	37.2%	47.5%	42.9%	54.8%	9.44% (active)	-10.2% (active)	-6.6% (active)	51.3%	49.2%	25.3%
COc1ccc(S(=O)(=O)NCCCNc2nccc(-n3ccc4cccnc43)n2)cc1	102%	89.9%	87.7%	109%	98.7%	81.4%	84.3%	83%	97.6%	113%
NC(=S)N/N=C1\CCCC(C(F)(F)F)C1 (stereo not given)	101%	117%	101%	107%	109%	96%	94%	100%	98.9%	114%
Cc1cc(N)n(S(=O)(=O)c2oc(-c3ccccc3)nc2C#N)n1	90.3%	89.6%	98.4%	95%	106%	91.5%	24.4%	95.3%	90.1%	-34% (active)
NC(N)=N/N=C/c1ccc(-c2ccc(-c3cc(Cl)cc(Cl)c3)s2)cc1	-39.2% (active)	87.1%	72.6%	25.2%	-35.7% (active)	30%	-0.199% (active)	-71.1% (active)	-83.5% (active)	-12.9% (active)
Cc1ccc(-c2cc3nc(C(Cl)Cl)nc(-c4ccccc4C)n3n2)cc1	74%	100%	86.6%	68.3%	81.4%	64.7%	69.9%	23.3%	84.1%	54.1%
Cc1ccc(S(=O)(=O)NCCNc2cc(-c3cn(C(C)(C)C)nc3-c3cccc(O)c3)ccn2)cc1	74.7%	61.8%	82.2%	93.3%	60.8%	75.1%	68.1%	70.6%	68.5%	18.1%

SMILES	growth [1]	growth [2]	growth [3]	growth [4]	growth [5]	growth [6]	growth [7]	growth [8]	growth [9]	growth [10]
Clc1cc(Cl)c2nc(-c3ccc(-c4ccc(/C=N/NC5=NCCN5)cc4)s3)cn2c1	94.1%	89.5%	99.1%	88.9%	98.8%	14.5%	103%	87.7%	88.5%	93.7%
O=C(Nc1cccc(-n2cc(-c3ccncc3)c(-c3ccc(Cl)c(O)c3)n2)c1)c1ccc(N2CCOCC2)c(C(F)(F)F)c1	61.3%	107%	82.1%	40.4%	5.81% (active)	10.2%	39.6%	31.4%	59.6%	96.1%
Oc1ccc(Cl)cc1-c1cc(-c2ccc(F)cc2)n[nH]1	53.5%	92.7%	68.1%	62.5%	42.5%	64.6%	60.9%	62%	85.6%	81.7%
ClC(Cl)c1nc(-c2ccccc2)nc2cc(-c3ccccc3)nn12	51.5%	89.9%	96.6%	44.4%	74.9%	62.8%	97.1%	46.1%	80.1%	59.5%
O=C(Nc1cccc(-n2cc(-c3ccncc3)c(-c3ccc(Cl)c(O)c3)n2)c1)Nc1cc(C(F)(F)F)cc(C(F)(F)F)c1	-7.93% (active)	1.17% (active)	5.11% (active)	-86.1% (active)	-55.7% (active)	-45.8% (active)	-50.1% (active)	-32.4% (active)	-46.8% (active)	-97.3% (active)
COc1cc(/C=C/C(=O)/C=C/c2cc(OC)c3c(c2)OCO3)cc2c1OCO2	80.5%	78.8%	108%	106%	105%	83.9%	101%	93.5%	100%	96.5%
COc1cc(-c2nn(-c3cccc(NC(=O)c4ccc(Cl)c(C(F)(F)F)c4)c3)cc2-c2ccncc2)ccc1Cl	58.9%	56.3%	84.9%	53%	25.3%	22.5%	1.5% (active)	23.3%	59.5%	69.4%
CNC(=S)NNC(=O)C1CC1	97.9%	109%	121%	106%	115%	96%	108%	99.2%	97.2%	113%
CC(C)(C)NCCC(O)c1cc2c(Cl)cc(Cl)cc2c2cc(C(F)(F)F)ccc12 (stereo not given)	-78.6% (active)	-73.8% (active)	-54.2% (active)	-87.1% (active)	-73.6% (active)	-62.1% (active)	-81.8% (active)	-88.2% (active)	-65.5% (active)	-87.3% (active)
O=C1NN(C(=O)c2ccc(Cl)cc2)C(c2ccccc2)=N/C1=C\c1ccc(F)cc1	84%	92.1%	89.7%	99.1%	94.6%	83.5%	96.5%	87.5%	76.5%	109%
CC(C)(C)n1cc(-c2ccnc(NCCCNS(=O)(=O)c3ccc(Br)cc3)c2)c(-c2cccc(O)c2)n1	47.1%	40.4%	30.9%	46.8%	-21.2% (active)	48.4%	13.5%	24.1%	-2.1% (active)	-62.6% (active)
COc1cc(-c2nn(-c3cccc(NC(=O)c4ccccc4)c3)cc2-c2ccncc2)ccc1Cl	33.8%	39.1%	52.3%	27.1%	2.74% (active)	9.19% (active)	-29.6% (active)	4.81% (active)	21.3%	2.21% (active)
CC(C)(C)n1cc(-c2ccnc(NCCCNS(=O)(=O)c3cccc(F)c3)c2)c(-c2cccc(O)c2)n1	66.5%	60.9%	58.6%	73.8%	19.6%	79.5%	47.6%	42.5%	29.5%	8.99% (active)
NC(=O)CCCN1C/C(=C\c2ccccc2)C(=O)c2ccccc21	95.6%	86.4%	88.2%	88.8%	111%	84.4%	80.4%	95.1%	96.6%	105%
Cc1cccc(/C=N/Nc2cc(C)c3cccc(C)c3n2)n1	94.3%	86.9%	100%	110%	92.9%	75.5%	87%	87.8%	107%	96.2%
Cc1ccc(S(=O)(=O)NCCNc2nccc(-c3c(-c4cccc(N)c4)nc4sccn34)n2)cc1	91.7%	79.6%	108%	105%	94.7%	94%	83.5%	87.4%	96.3%	105%
CN1CCN(Cc2ccc(NC(=O)c3nc4ccc5[nH]ncc5c4c4c3CCC4)cc2C(F)(F)F)CC1	19.2%	73.9%	-50.9% (active)	-78.7% (active)	-84.2% (active)	65.5%	-71.1% (active)	-71.6% (active)	-96.5% (active)	-43% (active)
CCN(CC)CCC(CNc1c2ccc(Cl)cc2nc2ccc(OC)cc12)c1ccccc1 (stereo not given)	34.1%	13.9%	17.5%	-49.8% (active)	-39.6% (active)	-1.53% (active)	-81% (active)	-62.4% (active)	-85% (active)	-91.9% (active)
COc1ccc(C2=Nn3c(nnc3-n3nc(C)cc3C)SC2)cc1	30.2%	57.4%	44.6%	29.7%	4.1% (active)	11.2%	-9.16% (active)	10.2%	17.7%	-42.5% (active)
CC(=O)c1cc2c(N)c(C(=O)Nc3cccc4c3OCCO4)sc2nc1C	96%	88.9%	100%	80.7%	82.1%	99.2%	67.7%	71.4%	97.9%	86.6%
OCCCCCCNc1ncnc2cc(Cl)ccc12	95%	84.1%	105%	88.5%	94.2%	74.6%	87.8%	95.6%	100%	103%
COc1cc(-c2nn(C(=O)NS(=O)(=O)c3ccccc3)cc2-c2ccncc2)ccc1Cl	88.1%	66.9%	97.2%	58.9%	103%	28.3%	77%	71.9%	71.4%	70.6%
CCCCCCCCCCCCNC(=O)[C@H]1CSC(c2ccsc2)N1 (stereo not given in full)	-52.9% (active)	-74.1% (active)	3.58% (active)	-94.7% (active)	-80.1% (active)	-10% (active)	32.7%	63.7%	-94.8% (active)	84%
c1coc(CNc2ccnc(Nc3ccc(OCCN4CCCCC4)cc3)n2)c1	86.7%	68.1%	101%	93.1%	89.2%	69.5%	85.3%	92.5%	94.9%	89.5%
CC(=O)Nc1ccc(/C=C/C(=O)c2ccccc2)cc1	102%	102%	120%	97.1%	105%	74.7%	68.1%	92.6%	98.5%	112%
COc1ccc(-c2ccc(C)n2-c2ccc(-c3nc4ccccc4s3)cc2)cc1	81.4%	85.2%	98.2%	87.6%	88.8%	86.2%	89.4%	85.6%	100%	94%
C=C1CCC2C(C)(CO)C(O)CCC2(C)C1CC(NCc1ccccc1)C1=CCOC1=O (stereo not given)	98.9%	100%	103%	107%	102%	99.8%	89.9%	99.9%	96.3%	103%
